The target of assay [1] is Nuclear receptor subfamily 1 group I member 2 (Rattus norvegicus) (UniProt Q9R1A7). Description: qHTS assay for small molecule activators of the rat pregnane X receptor (rPXR) signaling pathway (AID 651751). The following applies: rPXR reporter cells, luciferase (One-Glo), 24 h.
The nature of assay [2]: qHTS assay for small molecule activators of the human pregnane X receptor (PXR) signaling pathway (AID 720659). The following applies: DPX-2 HepG2 CYP3A4-luciferase, 24 h; series mostly up to 92.3 µM. (In general: In qHTS, concentration-response curves come from the screen itself.)

Several values for one entry are separate records, joined by “and”; a condition that tells them apart may be missing. Identical values can stand only once. A number with no mark means an inactive call. Activity calls are given as the source filed them. The rule behind the calls is not given here.
Note: 0% is about no effect.

Chain of Nuclear receptor subfamily 1 group I member 2 (Rattus norvegicus) (Q9R1A7 whole entry, looked up): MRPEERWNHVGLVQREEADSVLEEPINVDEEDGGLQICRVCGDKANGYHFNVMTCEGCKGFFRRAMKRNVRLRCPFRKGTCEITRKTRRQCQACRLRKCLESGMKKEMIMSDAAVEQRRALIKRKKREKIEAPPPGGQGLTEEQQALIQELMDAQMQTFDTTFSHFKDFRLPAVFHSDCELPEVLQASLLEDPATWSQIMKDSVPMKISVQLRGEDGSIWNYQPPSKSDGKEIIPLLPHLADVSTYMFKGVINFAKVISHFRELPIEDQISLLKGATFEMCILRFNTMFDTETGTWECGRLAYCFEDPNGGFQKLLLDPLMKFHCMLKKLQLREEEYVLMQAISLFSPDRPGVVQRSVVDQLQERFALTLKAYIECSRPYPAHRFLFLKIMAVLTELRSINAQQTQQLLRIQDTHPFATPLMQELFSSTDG

Turning to `Cc1cc2nc3c(=O)[nH]c(=O)nc-3n(C[C@H](O)[C@H](O)[C@H](O)CO)c2cc1C`, the max response in assay [1] is 2.07%.
On to `O=C1O[C@H]([C@@H](O)CO)C(O)=C1O`, for which the max response in assay [1] is 2.78% and -0.0955%. Further, in assay [2], the compound was called inactive.
In the case of `CC12CCC(CC1)C(C)(C)O2`, the max response in assay [1] is 2.12%. Besides, in assay [2], the result was inactive.

Values taken from PubChem BioAssay (NCATS).
